Drawing on ChEMBL document CHEMBL3988442, “University of Dundee, Small-Polar-MMV Screening Library” (2021), this text covers Percent Effect for eleven compounds.

Holding throughout (set-up): scale not given: direction of the effect not stated beside the values
The target in test [1] is Protein translocase subunit SecA (Escherichia coli (strain K12)) (UniProt P10408). Put plainly: Assay to Identify E. coli SecA ATPase Inhibitors. Format: functional. The settings on record: 30 µM.
Test [2] deals with T1, Ubiquitin-activating enzyme e1, putative (Leishmania donovani (strain BPK282A1)) (UniProt E9BSI1).
T1 sequence (whole entry): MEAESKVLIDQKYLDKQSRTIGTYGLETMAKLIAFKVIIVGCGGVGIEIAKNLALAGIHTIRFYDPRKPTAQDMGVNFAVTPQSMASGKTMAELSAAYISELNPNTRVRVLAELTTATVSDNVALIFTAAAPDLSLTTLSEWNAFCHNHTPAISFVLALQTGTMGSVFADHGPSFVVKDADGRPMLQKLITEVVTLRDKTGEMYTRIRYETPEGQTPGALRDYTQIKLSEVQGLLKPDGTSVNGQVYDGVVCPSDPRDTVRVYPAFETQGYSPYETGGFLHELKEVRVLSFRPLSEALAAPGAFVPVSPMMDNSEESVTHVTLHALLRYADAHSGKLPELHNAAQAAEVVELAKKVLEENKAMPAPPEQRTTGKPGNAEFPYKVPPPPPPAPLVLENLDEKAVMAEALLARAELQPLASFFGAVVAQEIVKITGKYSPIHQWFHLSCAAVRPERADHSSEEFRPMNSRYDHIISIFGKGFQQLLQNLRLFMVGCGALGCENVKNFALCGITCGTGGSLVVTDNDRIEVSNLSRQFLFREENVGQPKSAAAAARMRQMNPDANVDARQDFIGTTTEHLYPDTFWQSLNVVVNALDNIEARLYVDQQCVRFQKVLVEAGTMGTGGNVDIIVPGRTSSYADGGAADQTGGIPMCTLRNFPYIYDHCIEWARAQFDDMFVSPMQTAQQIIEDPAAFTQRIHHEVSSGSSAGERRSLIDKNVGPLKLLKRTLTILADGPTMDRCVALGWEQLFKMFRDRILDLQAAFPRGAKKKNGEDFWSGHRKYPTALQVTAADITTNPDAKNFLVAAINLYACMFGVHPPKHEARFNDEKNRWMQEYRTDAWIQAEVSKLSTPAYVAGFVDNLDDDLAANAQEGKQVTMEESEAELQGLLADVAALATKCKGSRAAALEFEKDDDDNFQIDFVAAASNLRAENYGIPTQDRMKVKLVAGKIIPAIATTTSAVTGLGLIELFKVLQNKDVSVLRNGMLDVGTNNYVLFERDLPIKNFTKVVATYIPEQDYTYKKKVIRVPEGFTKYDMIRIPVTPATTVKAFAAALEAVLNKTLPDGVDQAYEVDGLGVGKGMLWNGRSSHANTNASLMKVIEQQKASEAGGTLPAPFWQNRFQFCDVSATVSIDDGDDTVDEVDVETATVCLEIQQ
Briefly: Leishmania donovani Ubiquitin Activating Enzyme (LdE1). In kind it is functional. The settings on record: 30 µM.

Test [3] has as its target AMP-activated protein kinase, AMPK (Homo sapiens) (UniProt P54646+O43741+P54619+Q9UGJ0+Q9Y478+Q13131+Q9UGI9). Put plainly: AMP-dependent Kinase enzyme assay. An in vitro enzyme assay that detects ADP turnover that is directly proportional to AMPK activity. This uses naive AMPK that is activated during the assay with MK-8722. In kind it is functional. The settings on record: 30 µM.

Test [4] addresses Sialic acid-binding Ig-like lectin 9 (Homo sapiens) (UniProt Q9Y336). Put plainly: Hs-Siglec9 ALPHAscreen SOP 20170721. Conditions: 10 µM.
The test system of a further test is Trypanosoma cruzi. Briefly: Trypanosoma cruzi phosphomannomutase and mannose-1-phosphate guanylyltransferase assay. In kind it is functional. Conditions: 10 µM.
Test [5] deals with T2, Arginase-2, mitochondrial (Homo sapiens) (UniProt P78540).
T2 sequence (whole entry): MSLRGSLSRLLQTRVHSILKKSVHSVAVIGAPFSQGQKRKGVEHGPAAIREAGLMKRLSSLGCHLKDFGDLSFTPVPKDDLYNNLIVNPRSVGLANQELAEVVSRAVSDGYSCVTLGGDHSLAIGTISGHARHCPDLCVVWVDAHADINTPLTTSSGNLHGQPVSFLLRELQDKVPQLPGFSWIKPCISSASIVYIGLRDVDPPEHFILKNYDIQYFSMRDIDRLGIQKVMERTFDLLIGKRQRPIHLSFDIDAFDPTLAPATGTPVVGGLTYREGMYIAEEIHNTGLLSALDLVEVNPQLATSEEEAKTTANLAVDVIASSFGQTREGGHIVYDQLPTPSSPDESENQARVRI
Put plainly: in vitro enzyme assay to detect the production of urea directly proportional to the activity of Arginase II. Note: in the data most compounds retested in dose-response had high values. Format: functional. Conditions: 33.3 µM.

The target in test [6] is T3, Proteasome subunit beta (Trypanosoma cruzi) (UniProt O96673).
T3 sequence (whole entry): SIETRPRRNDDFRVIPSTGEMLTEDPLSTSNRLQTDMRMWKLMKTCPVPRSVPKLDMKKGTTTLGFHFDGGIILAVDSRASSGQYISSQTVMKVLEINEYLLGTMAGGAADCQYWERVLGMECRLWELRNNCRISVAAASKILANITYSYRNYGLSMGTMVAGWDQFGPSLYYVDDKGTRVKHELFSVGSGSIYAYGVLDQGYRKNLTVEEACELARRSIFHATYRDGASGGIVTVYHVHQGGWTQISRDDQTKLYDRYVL
Put plainly: Trypanosoma cruzi proteasome chymotrypsin-like activity (TcProtChymo) assay. Note: in the data most compounds retested in dose-response had high values. Format: functional. The settings on record: 9.37 µM.

The species entered for a further test is Homo sapiens. Put plainly: To identify inhibition of the IFN signalling (Jak-Stat) pathway via expression of an eGFP reporter gene under the control of an IFN-stimulated response element (ISRE) containing MxA promoter. The settings on record: 30 µM. Format: functional.
Test [7] addresses T4, Tyrosyl-tRNA synthetase, putative (Trypanosoma cruzi (strain CL Brener)) (UniProt Q4DSP6).
T4 sequence (whole entry): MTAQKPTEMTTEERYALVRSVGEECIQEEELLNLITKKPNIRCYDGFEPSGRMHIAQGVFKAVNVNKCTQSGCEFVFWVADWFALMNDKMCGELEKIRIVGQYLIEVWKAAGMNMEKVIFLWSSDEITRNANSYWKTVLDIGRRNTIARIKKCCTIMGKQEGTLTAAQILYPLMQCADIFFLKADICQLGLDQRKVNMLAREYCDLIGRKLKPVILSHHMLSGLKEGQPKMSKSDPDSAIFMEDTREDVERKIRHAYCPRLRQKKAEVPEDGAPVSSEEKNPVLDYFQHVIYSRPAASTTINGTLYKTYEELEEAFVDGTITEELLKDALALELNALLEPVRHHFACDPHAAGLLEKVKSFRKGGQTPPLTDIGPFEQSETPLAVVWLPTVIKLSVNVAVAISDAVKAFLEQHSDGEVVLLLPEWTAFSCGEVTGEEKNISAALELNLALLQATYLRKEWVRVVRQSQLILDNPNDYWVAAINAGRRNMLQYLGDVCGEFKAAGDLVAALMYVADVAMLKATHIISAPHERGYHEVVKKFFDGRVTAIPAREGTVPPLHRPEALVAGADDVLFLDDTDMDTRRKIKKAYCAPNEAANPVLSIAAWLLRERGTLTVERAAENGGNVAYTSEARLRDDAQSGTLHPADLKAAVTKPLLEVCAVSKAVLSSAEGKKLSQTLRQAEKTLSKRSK
Put plainly: Trypanosoma cruzi tyrosyl tRNA synthetase (TcYRS) _High Tyrosine SOP. Note: in the data most compounds retested in dose-response had high values. Format: functional. Conditions: 30 µM.

In test [8] the target is T4, Tyrosyl-tRNA synthetase, putative (Trypanosoma cruzi (strain CL Brener)). Put plainly: Trypanosoma cruzi tyrosyl tRNA synthetase (TcYRS) SOP. In kind it is functional. The settings on record: 30 µM.
The target of test [9] is Chromo domain-containing protein 1 (Saccharomyces cerevisiae (strain ATCC 204508 / S288c) (Baker's yeast)) (UniProt P32657). Briefly: ScCHD-1 Enzyme Inhibition Assay. Note: in the data most compounds retested in dose-response had high values. Format: functional. Conditions: 30 µM.

Each structure is given as a SMILES string. For some of these results: Measured potencies and affinities stand elsewhere.

Chain of Protein translocase subunit SecA (Escherichia coli (strain K12)) (P10408 whole entry): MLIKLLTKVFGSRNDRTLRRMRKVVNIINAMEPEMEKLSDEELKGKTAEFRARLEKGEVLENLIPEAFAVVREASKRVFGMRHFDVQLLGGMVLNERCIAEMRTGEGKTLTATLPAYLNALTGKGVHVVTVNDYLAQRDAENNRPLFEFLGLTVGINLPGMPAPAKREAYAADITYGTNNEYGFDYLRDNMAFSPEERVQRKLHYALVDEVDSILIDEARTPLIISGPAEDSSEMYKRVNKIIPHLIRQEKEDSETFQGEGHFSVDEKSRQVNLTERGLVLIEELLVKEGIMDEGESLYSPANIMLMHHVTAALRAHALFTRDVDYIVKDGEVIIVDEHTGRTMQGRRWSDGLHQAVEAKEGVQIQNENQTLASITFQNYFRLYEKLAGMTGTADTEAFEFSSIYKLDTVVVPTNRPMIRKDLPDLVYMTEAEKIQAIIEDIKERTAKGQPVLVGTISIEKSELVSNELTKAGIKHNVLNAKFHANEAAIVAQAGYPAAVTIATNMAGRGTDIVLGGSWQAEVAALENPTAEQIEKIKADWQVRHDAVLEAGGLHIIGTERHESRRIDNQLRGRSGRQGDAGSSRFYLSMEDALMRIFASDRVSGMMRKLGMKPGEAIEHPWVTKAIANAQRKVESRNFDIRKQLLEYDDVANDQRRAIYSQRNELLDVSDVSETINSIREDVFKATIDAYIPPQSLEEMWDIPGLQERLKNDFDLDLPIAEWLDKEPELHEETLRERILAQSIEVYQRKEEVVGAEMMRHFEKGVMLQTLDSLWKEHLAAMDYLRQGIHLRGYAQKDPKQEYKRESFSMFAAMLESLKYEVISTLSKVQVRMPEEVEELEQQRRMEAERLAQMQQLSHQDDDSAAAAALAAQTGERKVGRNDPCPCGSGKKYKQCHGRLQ
Chain of Chromo domain-containing protein 1 (Saccharomyces cerevisiae (strain ATCC 204508 / S288c) (Baker's yeast)) (P32657 whole entry, the tested form may be a part): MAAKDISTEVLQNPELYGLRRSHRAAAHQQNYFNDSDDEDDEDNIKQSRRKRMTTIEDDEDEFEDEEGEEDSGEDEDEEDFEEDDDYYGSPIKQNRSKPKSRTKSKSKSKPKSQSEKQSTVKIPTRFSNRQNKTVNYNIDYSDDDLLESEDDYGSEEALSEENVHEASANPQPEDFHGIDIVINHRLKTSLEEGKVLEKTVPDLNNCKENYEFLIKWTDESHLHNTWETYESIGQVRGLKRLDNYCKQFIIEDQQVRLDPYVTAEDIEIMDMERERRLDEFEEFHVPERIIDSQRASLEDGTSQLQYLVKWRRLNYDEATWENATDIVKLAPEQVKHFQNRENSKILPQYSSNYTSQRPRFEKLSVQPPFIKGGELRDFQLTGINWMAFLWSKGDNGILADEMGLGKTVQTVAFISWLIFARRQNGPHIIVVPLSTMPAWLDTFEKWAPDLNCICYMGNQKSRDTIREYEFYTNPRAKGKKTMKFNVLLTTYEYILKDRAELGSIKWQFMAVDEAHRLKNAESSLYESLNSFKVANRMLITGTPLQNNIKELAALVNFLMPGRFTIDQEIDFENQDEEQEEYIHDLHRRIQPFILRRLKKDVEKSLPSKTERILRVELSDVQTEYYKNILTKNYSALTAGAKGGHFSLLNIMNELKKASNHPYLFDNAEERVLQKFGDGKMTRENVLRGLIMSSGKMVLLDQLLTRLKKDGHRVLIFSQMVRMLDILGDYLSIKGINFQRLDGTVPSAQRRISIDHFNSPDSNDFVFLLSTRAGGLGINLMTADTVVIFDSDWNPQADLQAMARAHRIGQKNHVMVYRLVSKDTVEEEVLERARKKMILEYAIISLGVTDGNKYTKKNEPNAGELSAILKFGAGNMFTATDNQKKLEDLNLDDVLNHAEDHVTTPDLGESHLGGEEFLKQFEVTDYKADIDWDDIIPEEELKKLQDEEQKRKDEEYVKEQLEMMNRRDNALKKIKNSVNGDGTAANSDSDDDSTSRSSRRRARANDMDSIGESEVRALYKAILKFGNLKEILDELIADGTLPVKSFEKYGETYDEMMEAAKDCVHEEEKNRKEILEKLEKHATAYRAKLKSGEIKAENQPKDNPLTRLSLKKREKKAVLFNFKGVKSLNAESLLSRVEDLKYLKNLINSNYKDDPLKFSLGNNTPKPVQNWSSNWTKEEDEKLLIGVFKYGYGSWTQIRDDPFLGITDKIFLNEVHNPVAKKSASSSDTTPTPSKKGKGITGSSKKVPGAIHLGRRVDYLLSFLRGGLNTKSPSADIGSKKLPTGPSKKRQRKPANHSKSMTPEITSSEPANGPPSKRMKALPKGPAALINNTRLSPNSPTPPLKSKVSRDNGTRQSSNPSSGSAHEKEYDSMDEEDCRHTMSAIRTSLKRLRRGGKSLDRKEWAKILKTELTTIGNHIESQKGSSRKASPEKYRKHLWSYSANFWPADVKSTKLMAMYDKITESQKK
Chain of Sialic acid-binding Ig-like lectin 9 (Homo sapiens) (Q9Y336 whole entry): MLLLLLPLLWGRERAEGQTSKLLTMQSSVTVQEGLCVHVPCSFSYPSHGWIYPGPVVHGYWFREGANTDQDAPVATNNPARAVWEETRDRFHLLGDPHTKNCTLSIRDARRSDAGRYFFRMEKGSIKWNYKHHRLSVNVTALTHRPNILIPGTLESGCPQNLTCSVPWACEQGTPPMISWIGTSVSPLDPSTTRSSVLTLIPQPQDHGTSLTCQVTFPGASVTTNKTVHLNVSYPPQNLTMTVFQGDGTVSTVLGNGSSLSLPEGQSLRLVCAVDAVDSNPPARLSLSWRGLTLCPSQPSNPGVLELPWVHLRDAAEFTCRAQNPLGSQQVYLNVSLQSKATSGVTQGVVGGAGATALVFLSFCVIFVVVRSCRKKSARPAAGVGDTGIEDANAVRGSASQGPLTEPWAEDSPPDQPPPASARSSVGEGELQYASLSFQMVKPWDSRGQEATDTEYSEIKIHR

`O=C1CC[C@@H]2[C@@H](CCN2C(=O)c2ccsc2)N1CC1CC1`: the Percent Effect in [1] was -4.27%; in test [2], -2.7%; in [3], 6.58%; in [4] it was -0.934%; with Trypanosoma cruzi, 4.2%; in test [5], 2.23%. Moreover, the Percent Effect was 21.4% in test [6]; -14.4% in the test filed under Homo sapiens; 4.32% in [7]; 7.69% in [8]; 2.18% in test [9].
With `CCS(=O)(=O)c1ccc(N2CCC(NC(=O)CCC(C)C)CC2)cc1`, the Percent Effect was -1.62% in test [1]; 10.7% in test [2]; -6.1% in [3]; 12.2% in test [4]; 6.13% with Trypanosoma cruzi; 16.1% in test [5]. Moreover, the Percent Effect was 6.8% in test [6]; 27.1% in the test filed under Homo sapiens; 6.01% in test [7]; 8.64% in test [8]; -4.64% in [9].
For `COc1ccc(CNCCc2cc(F)cc3c2OCOC3)cc1O`, the Percent Effect in test [1] was -5.67%; in [2], 4.17%; in [3], -9.01%; in [4], 0.774%; in the test on Trypanosoma cruzi, -2.62%; in [5] it was -0.883%. The Percent Effect was 4.74% in test [6]; 2.67% in the test listed under Homo sapiens; 3.16% in test [7]; 5.13% in [8]; -2.11% in test [9].
`O=C(c1cscn1)N1CCC2(CCN(Cc3nccs3)C2)CC1`: the Percent Effect in [1] is -1.95%; in test [2] it was 2.7%; in [3], 2.22%; in [4] it was 3.97%; in the test with Trypanosoma cruzi, 0.293%; in test [5], -6.05%. In addition, the Percent Effect in test [6] was 16.4%; in the test listed under Homo sapiens it was -17.2%; in test [7] it was 1.08%; in [8], 5.13%; in test [9] it was 5.03%.
On to `O=C(COc1coc(CN2CCCCC2)cc1=O)Nc1ccc(Cl)cc1`, for which the Percent Effect in test [1] was -3.05%; in test [2], 1.33%; in [3], 4.41%; in [4], 7%; in the test with Trypanosoma cruzi, -0.982%; in test [5] it was -7.92%. Besides, the Percent Effect in test [6] is 6.1%; in the test filed under Homo sapiens, -11.6%; in test [7] it was 6.35%; in test [8], 10.3%; in test [9], 0.832%.
For `Cc1ccccc1N1CCCN(C(=O)CCCS(N)(=O)=O)CC1`, the Percent Effect was -0.353% in test [1]; 8.22% in test [2]; 25.9% in [3]; 2.05% in test [4]; -8.62% in the test on Trypanosoma cruzi; 2.73% in test [5]. Further, the Percent Effect in [6] was 23.8%; in the test filed under Homo sapiens, 28.3%; in test [7], 3.23%; in [8], 2.5%; in test [9] it was -13.8%.
For `Cc1nc(N2CCN(C)CC2)ncc1C(=O)N1CCC(O)(CO)CC1`, the Percent Effect was -6.99% in test [1]; 5.41% in test [2]; 51.9% in test [3]; 4.12% in test [4]; 2.25% in the test with Trypanosoma cruzi; 0.744% in [5]. Moreover, the Percent Effect in test [6] is 0.944%; in the test filed under Homo sapiens it was 9.71%; in [7] it was 6.45%; in test [8], 13.6%; in test [9] it was -3.95%.
`O=C(c1ccc(-n2cccn2)nc1)N1CCC(Nc2cccnn2)CC1`: the Percent Effect is -8.1% in test [1]; 10.4% in [2]; 4.61% in test [3]; 12.7% in test [4]; 1.47% with Trypanosoma cruzi; 0.632% in test [5]. Moreover, the Percent Effect in [6] is 12.8%; in the test filed under Homo sapiens, 5.75%; in test [7], 6.67%; in [8], 9.41%; in test [9], -8.74%.
With `Cc1oc(-c2ccsc2)nc1CC(=O)NCCS(C)(=O)=O`, the Percent Effect in [1] is -3.85%; in test [2], 5.2%; in test [3], 2.35%; in test [4], 5.36%; with Trypanosoma cruzi, -2.26%; in test [5], -4.14%. The Percent Effect was 9.48% in test [6]; 3.37% in the test filed under Homo sapiens; -1.07% in test [7]; 6.17% in [8]; -2.55% in [9].
Turning to `Cc1nc2ccccn2c1CN(Cc1cccnc1)CC1CCCO1` (stereo unspecified), the Percent Effect is -1.83% in test [1]; -2.74% in [2]; 2.15% in test [3]; 0.744% in test [4]; -6.27% in the test on Trypanosoma cruzi; 0.455% in test [5]. The Percent Effect is 7.63% in [6]; 13.7% in the test filed under Homo sapiens; -2.15% in [7]; -2.5% in [8]; -1.23% in test [9].
Take `Cc1ccc(C(=O)Nc2cn[nH]c2)cn1`: the Percent Effect was 0.472% in test [1]; 13.2% in test [2]; 9.28% in [3]; 0.161% in [4]; -1.13% in the test on Trypanosoma cruzi; -3.45% in test [5]. Also, the Percent Effect in [6] is 8.69%; in the test filed under Homo sapiens, 6.9%; in [7], 1.47%; in test [8], 19.5%; in test [9] it was -10.8%.
